Laboratory results from the supplement of paper PMC12645437, “Orthogonal IMiD-Degron Pairs Induce Selective Protein Degradation in Cells” (ACS Chemical Biology, 2025).
The full ranking holds about 8,300 sequences; the median of “log2 fold change of degron read counts, EGFP-low vs EGFP+ sorted cells (limma voom), compound-induced degradation” is about -1.1, and the highest 2% start at about 3.2. Shown is part of a subset that was picked to be rich in the highest values.

Target: T1, CRBN, Q96SW2
T1 chain: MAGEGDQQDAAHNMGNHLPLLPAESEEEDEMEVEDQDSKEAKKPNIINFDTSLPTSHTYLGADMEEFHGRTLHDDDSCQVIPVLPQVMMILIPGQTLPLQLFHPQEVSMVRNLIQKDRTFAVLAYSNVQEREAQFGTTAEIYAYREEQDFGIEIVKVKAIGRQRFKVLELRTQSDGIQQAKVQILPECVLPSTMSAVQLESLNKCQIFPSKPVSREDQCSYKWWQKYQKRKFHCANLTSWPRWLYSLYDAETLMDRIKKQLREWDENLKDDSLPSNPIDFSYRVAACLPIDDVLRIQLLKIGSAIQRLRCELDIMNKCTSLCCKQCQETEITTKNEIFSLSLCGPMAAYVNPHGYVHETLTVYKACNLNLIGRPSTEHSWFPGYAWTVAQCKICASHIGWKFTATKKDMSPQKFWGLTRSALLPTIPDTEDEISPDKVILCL
Assay: log2 fold change of degron read counts, EGFP-low vs EGFP+ sorted cells (limma voom), compound-induced degradation; higher = more compound-induced degradation of the degron-EGFP fusion; degrons are variants of IKZF1/3 zinc finger 2; compound dose not given here
Settings: Jurkat, 18 h

[1] = compound: compound 19 (5-tert-butyl-thalidomide)
[2] = compound: compound 22 (5-morpholino-thalidomide)
[3] = compound: compound 33 (diphenyl IMiD analogue)
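Further: pooled lentiviral library of zinc finger degron-EGFP fusions in mCherry-positive Jurkat cells, FACS-sorted after compound exposure, with degron abundance counted by next-generation sequencing.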

B1: 46F_47I_49N_50V_52G_53A_54Q_55F_67L_, Q9UKT9 (peptide)
chain: FICNVCGAQFTQKGNLLRHIKL
- log2 fold change of degron read counts [1]: -1.95
- log2 fold change of degron read counts [2]: 0.393
- log2 fold change of degron read counts [3]: 2
- log2 fold change of degron read counts (compound: thalidomide): 0.761

B2: 46F_47W_49E_50Q_52G_53A_54I_55F_67L_, Q9UKT9 (peptide)
chain: FWCEQCGAIFTQKGNLLRHIKL
- log2 fold change of degron read counts [1]: -0.201
- log2 fold change of degron read counts [2]: 0.552
- log2 fold change of degron read counts [3]: 0.154
- log2 fold change of degron read counts (compound: thalidomide): -1.07

B3: 46F_47S_49E_50V_52G_53A_54I_55F_67L_, Q9UKT9 (peptide)
chain: FSCEVCGAIFTQKGNLLRHIKL
- log2 fold change of degron read counts [1]: 1.27
- log2 fold change of degron read counts [2]: 0.887
- log2 fold change of degron read counts [3]: 1.42
- log2 fold change of degron read counts (compound: thalidomide): 0.379

B4: 46F_47I_49E_50V_52G_53A_54I_55F_67L_, Q9UKT9 (peptide)
chain: FICEVCGAIFTQKGNLLRHIKL
- log2 fold change of degron read counts [1]: -1.14
- log2 fold change of degron read counts [2]: 0.0357
- log2 fold change of degron read counts [3]: 2.04
- log2 fold change of degron read counts (compound: thalidomide): 1.14

B5: 46F_47Y_49E_50V_52G_53A_54I_55F_67L_, Q9UKT9 (peptide)
chain: FYCEVCGAIFTQKGNLLRHIKL
- log2 fold change of degron read counts [1]: 2.89
- log2 fold change of degron read counts [2]: 3.45
- log2 fold change of degron read counts [3]: 2.43
- log2 fold change of degron read counts (compound: thalidomide): 0.38

B6: 46F_47V_49E_50V_52G_53A_54I_55F_67L_, Q9UKT9 (peptide)
chain: FVCEVCGAIFTQKGNLLRHIKL
- log2 fold change of degron read counts [1]: -1.03
- log2 fold change of degron read counts [2]: -0.779
- log2 fold change of degron read counts [3]: 1.43
- log2 fold change of degron read counts (compound: thalidomide): 1.47

B7: 46F_47R_49E_50V_52G_53A_54I_55F_67L_, Q9UKT9 (peptide)
chain: FRCEVCGAIFTQKGNLLRHIKL
- log2 fold change of degron read counts [1]: -1.36
- log2 fold change of degron read counts [2]: -1.29
- log2 fold change of degron read counts [3]: 0.815
- log2 fold change of degron read counts (compound: thalidomide): 1.07

B8: 46F_47Q_49E_50V_52G_53A_54I_55F_67L_, Q9UKT9 (peptide)
chain: FQCEVCGAIFTQKGNLLRHIKL
- log2 fold change of degron read counts [1]: -1.13
- log2 fold change of degron read counts [2]: 3.07
- log2 fold change of degron read counts [3]: 2.65
- log2 fold change of degron read counts (compound: thalidomide): 3.7
